The sample as a whole holds a higher share of hits than the screen did.
MARV entry inh – qHTS for inhibitors of binding or entry into cells for Marburg Virus; hit rate 1.8% among 300,000; Potency, µM (highest dose often 37.8 µM), for inactives: top-dose activity change, negative = inhibition, actives largely listed as inhibitors; Marburg virus pseudotyped entry inhibition, cell reporter; calls by dose curve; tested in HEK293 cells; also: potency is read from the fitted curve at half-maximal effect; % is scaled to controls: 0 for no effect and ±100 for the full control effect
LASV entry inh – qHTS for Inhibitors of binding or entry into cells for Lassa Virus; hit rate 1.2% among 300,000; Potency, µM (highest dose often 37.9 µM), for inactives: top-dose activity change, negative = inhibition, most hits filed as inhibitors; Lassa virus pseudotype entry inhibition, cell reporter; calls by dose curve; tested in HEK293 cells; also: potency is read from the fitted curve at half-maximal effect; % is scaled to controls: 0 for no effect and ±100 for the full control effect; nearly all actives have a fitted effect of over 50% in size
Cycloheximide cs – Cycloheximide Counterscreen for Small Molecule Inhibitors of Shiga Toxin; cell reporter, cycloheximide protein synthesis inhibition counterscreen; max response, %; hit rate 12% among 300,000; AID 2314, 2010; in the data active = max response mostly above about 13%, no sharp cut-off; inactive = mostly below about 14%; also: read at 38.3 µM for the half of the compounds with a filed dose; 0% is about no effect
Vaccinia Venus – qHTS for Stage-Specific Inhibitors of Vaccinia Orthopoxvirus: Venus Reporter Primary qHTS | Vaccinia virus Venus reporter expression, fluorescence | Potency, µM (top dose mostly 36.5 µM), without a hit: top-dose activity change, negative = inhibition, actives largely listed as inhibitors | hit rate 0.46% among 330,000 | AID 720580, 2013; calls by dose curve; tested in A549 cells; also: potency is read from the fitted curve at half-maximal effect; % is scaled to controls: 0 for no effect and ±100 for the full control effect; nearly all actives have a fitted effect of over 30% in size
Vaccinia mCherry – qHTS for Stage-Specific Inhibitors of Vaccinia Orthopoxvirus: mCherry Reporter Primary qHTS | Vaccinia virus mCherry reporter infection, fluorescence | Potency, µM (top dose mostly 36.5 µM), for the others: at the top dose activity change, negative = inhibition, most hits filed as inhibitors | hit rate 0.63% among 310,000; calls by dose curve; tested in A549 cells; also: potency is read from the fitted curve at half-maximal effect; % is scaled to controls: 0 for no effect and ±100 for the full control effect; nearly all actives have a fitted effect of over 35% in size
Shiga toxin inh – A qHTS for Small Molecule Inhibitors of Shiga Toxin; Vero cells, Shiga toxin protein synthesis inhibition reporter; inhibition, % at 38.7 µM; hit rate 9.2% among 290,000; in the data active = inhibition mostly above about 28%, no sharp cut-off; inactive = mostly below about 43%; also: 0% is about no effect
Active calls of the source: *; i = inactive; u = inconclusive; x = no result shown; [ ] = remark or other dose.

SMILES	MARV entry inh	LASV entry inh	Cycloheximide cs	Vaccinia Venus	Vaccinia mCherry	Shiga toxin inh
COc1cc(/C=N/NC(=O)c2csc3c2CCCC3)cc(OC)c1O	u	-6%	-3	-11%	i	17*
Cc1ccccc1Nc1nc2ccccc2s1	u	u	66*	-22%	-5%	135*
CC(C)c1nnc(NC(=O)C2CCN(C(=O)c3ccco3)CC2)s1	14%[46.1 µM]	-1%[46.1 µM]	21*	-9%	i	40*
O=C(c1ccccc1)c1ccccc1N/C=C/c1nnnn1-c1ccccc1	u	13µM*	-1	-22%	-5%	-8
COc1cccc(NC(=O)CSc2nc(=O)n(Cc3ccco3)c3c2CCC3)c1	x	3%[46.1 µM]	x	-7%	-18%	x
COC(=O)c1ccc(C(=O)OC)c(NC(=O)COC(=O)c2ccccc2OC)c1	u	8%	-1	-8%	i	-6
C/C(CC(=O)Nc1ccc2c(c1)OCCO2)=N\NC(=O)c1ccc([N+](=O)[O-])cc1Cl	19%[46.1 µM]	3%	14	1%	u	4
Cc1cc(C)n(CCC(=O)N/N=C/c2ccc(O)cc2O)n1	13µM*	u	-5	u	20µM*	-9
Cc1nc2nc(CNC(=O)c3cccc(F)c3)nn2c(C)c1CCC(=O)Nc1cccc(Cl)c1	9%[46.1 µM]	u	x	-9%	5%	x
COC(=O)Cn1c(O)c(N=NC(=O)c2ccc3c(c2)OCO3)c2ccccc21	u	5%[46.1 µM]	8	-5%	-7%	16
Cc1c(C(=O)N2CC[C@@H]3CCCC[C@H]3C2)sc2ncnc(NCCc3ccccn3)c12	x	x	x	5%	-5%	x
S=C(Nc1ccccc1)N1CCOCC1	u	1%	-2	1%	i	-13
Cc1c(C(=O)NCCN2CCC(c3ccccc3)CC2)cnn1-c1nccc(-c2cccs2)n1	x	x	x	-27%	u	x
COc1cccc(N2C(=O)C(O)=C(C(C)=O)[C@@H]2c2ccc(OC)c(OC)c2)c1	7%	x	x	x	x	x
O=C(NNC(=O)c1ccccc1F)c1ccco1	u	u	14	-12%	-12%	40*
O=C(c1cc(-c2ccco2)on1)N1CCCc2ccccc21	8%	12%	16*	x	x	105*
Nc1ccc2c(c1)C(=O)N(c1cccc3ccccc13)C2=O	-15%	0%	11	-25%	u	x
O=C(Nc1ccc(Cl)cc1Cl)c1ccc2c(=O)n3c(nc2c1)CCC3	u	u	x	-12%	-15%	x
C/C(N)=C(/C#N)C(=O)CSc1ccc2c(c1)OCCO2	u	u	48*	-15%	x	98*
Cc1ccc(NC(=O)CCOc2ccccc2C)cc1C	u	u	26*	-2%	-7%	40
O=C(Nc1cccs1)Nc1ccc(Br)cc1F	u	u	67*	-28%	u	194*
O=C(NCc1c(F)cccc1F)c1cc(COc2c(F)cccc2F)on1	-20%[46.1 µM]	-18%[46.1 µM]	26*	-25%	-1%	97*
Cc1ccc(C(=O)Nc2cccc(Oc3ccccc3)c2)o1	-20%	u	30*	u	x	34
CCCCC(CC)CNC(=O)CCS(=O)(=O)c1cccc2nsnc12 (centres undefined)	-1%	u	-1	-15%	i	-24
O=C(Cc1ccccc1)NNC(=O)c1ccc(Br)o1	x	x	-2	x	x	2
SMILES	MARV entry inh	LASV entry inh	Cycloheximide cs	Vaccinia Venus	Vaccinia mCherry	Shiga toxin inh
CC=CCCN1C=C(C(=O)OCC)C(c2ccccc2)NC1=O (centres undefined)	41%[14.2 µM]	x	x	x	x	x
COC(=O)N/N=C/c1ccc(OS(=O)(=O)c2ccc(C)cc2)c(OC)c1	6%[46.1 µM]	7.9µM*	-6	-7%	-15%	21
O=C(COc1ccc(F)cc1)Nc1nc(-c2ccccn2)cs1	-6%	5%	x	-12%	-29%	x
CC(NC(=O)c1cccc(S(=O)(=O)N2CCN(Cc3ccccc3)CC2)c1)c1ccc(Cl)cc1 (centres undefined)	u	0.89µM*	x	-4%	u	x
O=C(NNC(=O)c1cccs1)c1ccc(Cl)nc1	18%	3%[46.1 µM]	x	-9%	i	x
O=C(CN1C(=O)c2ccccc2S1(=O)=O)c1cccc(Br)c1	u	1.3µM*	1	-10%	i	-8
